From PubChem BioAssay
Compounds with a hit are over-represented: about 3% of the library has one in this group of screens.
Efa HMGR inh: inhibitors of E. faecalis class II HMGR, primary screen, biochemical, Enterococcus faecalis | HMG-CoA reductase (Enterococcus faecalis, mvaE) | purified E. faecalis HMGR, NADPH absorbance 340 nm kinetic | inhibition, % at 10 µM | hit rate 0.41% among 190,000 | AID 1066, 2008;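 active = inhibition above a set limit, the median over all tested compounds plus 3 SD, cut at about 9.5% in these data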;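 also: enzyme runs in reverse so mevalonate oxidation gives rising NADPH absorbance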
TNF necrop inh: inhibitors of TNF-alpha triggered necroptosis, primary screen, cell-based, Jurkat FADD-/-, single concentration. activation (protection from cell death), % at 10 µM. hit rate 0.068% among 220,000. Jurkat FADD-/- TNF necroptosis rescue, ATP luminescence, 24 h; 0 = TNF only, 100 = no-TNF cells;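 active = activation, meaning protection from cell death, of at least 50% relative to plate controls; inactive = activation below 50%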;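 also: necroptosis triggered by 40 ng/mL TNF-alpha added together with compound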
ROMK primary: ROMK potassium channel modulators, primary screen, cell-based, thallium flux, MLSMR library | Tet-inducible ROMK, thallium flux fluorescence; actives lie on both sides | ATP-sensitive inward rectifier potassium channel 1 (Homo sapiens), P48048 | hit rate 2% among 130,000 | AID 1918, 2009 | B-score at 10 µM;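 active = signal ratio slope over the read window, or its plate-corrected B-score, at least 3 SD from the plate mean, either direction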;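 also: B-score of the F/F0 ratio slope over 7 to 12 s after thallium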
Target sequence (P48048 whole entry, looked up): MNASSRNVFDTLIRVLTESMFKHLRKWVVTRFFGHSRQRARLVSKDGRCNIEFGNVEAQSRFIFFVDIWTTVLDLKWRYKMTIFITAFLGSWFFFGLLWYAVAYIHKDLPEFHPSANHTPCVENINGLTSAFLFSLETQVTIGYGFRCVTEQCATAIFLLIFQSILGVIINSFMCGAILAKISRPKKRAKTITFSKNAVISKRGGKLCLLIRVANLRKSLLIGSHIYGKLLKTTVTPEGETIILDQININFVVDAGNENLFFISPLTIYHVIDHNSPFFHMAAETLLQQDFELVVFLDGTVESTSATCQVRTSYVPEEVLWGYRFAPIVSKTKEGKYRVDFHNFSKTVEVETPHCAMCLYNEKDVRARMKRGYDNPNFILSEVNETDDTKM
14-3-3 Bad inh: inhibitors of 14-3-3 zeta/Bad binding, primary screen, biochemical, TR-FRET, bovine 14-3-3 zeta; TR-FRET 14-3-3zeta/Dy647-pBad peptide displacement, 1 h; hit rate 0.71% among 220,000; inhibition, % at 21.7 µM;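 active = inhibition above about 70%, limit read from the data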
Target sequence (P63103 whole entry, looked up): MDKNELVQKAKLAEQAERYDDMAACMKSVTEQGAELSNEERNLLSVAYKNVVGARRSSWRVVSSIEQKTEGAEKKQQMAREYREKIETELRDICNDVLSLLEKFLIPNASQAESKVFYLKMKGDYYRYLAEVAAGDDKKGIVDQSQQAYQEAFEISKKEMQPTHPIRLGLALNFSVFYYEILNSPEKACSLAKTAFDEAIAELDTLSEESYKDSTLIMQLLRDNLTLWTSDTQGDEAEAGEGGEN
m-calpain inh: inhibitors of pig calpain II, primary screen, biochemical, fluorogenic peptide substrate, 1536-well. purified calpain II, 30 min. inhibition, % at 16 µM. hit rate 0.37% among 220,000. AID 1236, 2008;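 active = inhibition above about 50%, limit read from the data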
zVAD death inh: inhibitors of zVAD-triggered necroptosis, primary screen, L929 cells; hit rate 0.38% among 220,000; viability rescue, % at 10 µM; L929 zVAD necroptosis rescue, ATP luminescence, 24 h; with zVAD 60 µM; AID 1377, 2008;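 active = activation, scaled between plate controls, above about 75%, limit read from the data; inactive = activation under that limit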
Each line names hits and unclear results; the compound was inactive in the other large screens; [ ] = another dose, or the depositor's remark.

CN(C)c1ccc(S(=O)(=O)N2CCCCC2)cc1NC(=O)COc1ccccc1F	none (no result: Efa HMGR inh, ROMK primary)
COc1ccc(/C=C/C(=O)NCC2COc3ccccc3O2)cc1OC (centres undefined)	Efa HMGR inh 9.5
O=C(COc1ccccc1)N1CCCC1	none
CCOC(=O)Cn1c(C)cc(=O)c2cccc(C)c21	Efa HMGR inh 12
CCc1ccc(/C=N/NC(=O)c2cc(C3CC3)nc3ccccc23)s1	ROMK primary 3.2
O=C(Nc1cc(Cl)cc(Cl)c1)C(NCCO)c1ccccc1 (centres undefined)	14-3-3 Bad inh 80 (no result: ROMK primary)
O=C(CSC(=S)N1CCOCC1)N1N=CCC1c1ccccc1 (centres undefined)	TNF necrop inh 50
O=C(CCn1cnnn1)Nc1ccc(Cl)c(Cl)c1	Efa HMGR inh 14
COc1ccc(C2CN=NC2C(=O)c2ccccc2)cc1 (centres undefined)	TNF necrop inh 79 (no result: Efa HMGR inh, ROMK primary)
CCc1ccc2nc(NC(=O)c3ccc(N4C(=O)CCC4=O)cc3)sc2c1	none (no result: Efa HMGR inh, ROMK primary)
C#CCOCCOCCOCCNc1nc(N2CCN(C(=O)[C@H](CCCCN)n3cc(CCCC)nn3)CC2)nc(N2CCN(C(=O)[C@H](Cc3ccc(O)cc3)n3cc(CCO)nn3)CC2)n1	none
CC(=O)c1ccccc1OC(=O)CCN1C(=O)C2C3C=CC(C4CC34)C2C1=O (centres undefined)	none
O=C(O)C1CCN(c2nc(-c3ccccc3)nc3c2oc2ccccc23)CC1	none
Cc1ccc(NC(=O)C2COc3ccccc3O2)nc1 (centres undefined)	TNF necrop inh 89 (no result: ROMK primary)
CN1CCN(C(=O)c2cc3c(C(F)(F)F)nn(C)c3s2)CC1	none (no result: ROMK primary)
CCCc1ccc(OC(=O)c2cccs2)cc1	none (no result: ROMK primary)
O=C(O)CSc1c2c(nc3cc(C(=O)N4CCOCC4)ccc13)CCCC2	14-3-3 Bad inh 82
COc1ccccc1C(C)NCC(=O)Nc1c(F)cccc1F (centres undefined)	none
CCOC(=O)/C(C#N)=C1/C(=O)N(Cc2ccccc2)c2ccccc21	Efa HMGR inh 15
Cc1nc(SCC(=O)Nc2ccccc2)c2oc3ccccc3c2n1	none (no result: ROMK primary)
CC(C)N1C(=O)CC2(CC[N+](C)(CCOC(=O)C(c3ccccc3)c3ccccc3)CC2)C1=O (centres undefined)	14-3-3 Bad inh 77[fluorescence artefact?]
CCC(C)C(=O)Nc1nnc(SCC(=O)Nc2ccccc2F)s1 (centres undefined)	14-3-3 Bad inh 87
CCOC(=O)Cc1csc(NC(=S)NC(=O)c2cc(OC)c(OC)c(OC)c2)n1	none (no result: Efa HMGR inh, ROMK primary)
Cc1ccc(-c2cnc(NC(=O)c3cccc(Br)c3)s2)c(C)c1	none
Nc1nnc(-c2cc3c(ccc4ccccc43)oc2=O)s1	none (no result: ROMK primary)
S=C(Nc1ccccc1Oc1ccccc1)Nc1cccc(Cl)c1Cl	m-calpain inh 55 (no result: ROMK primary)
O=S1(=O)C=C(SCc2ccc(Cl)c(Cl)c2)Nc2ccccc21	m-calpain inh 53 (no result: ROMK primary)
CCOC(=O)CCNC(=O)Nc1ccc2nc(C)n(Cc3cccc(Cl)c3)c(=O)c2c1	m-calpain inh 66 (no result: ROMK primary)
S=C(NCc1ccc2[nH]c3c(c2c1)CCCC3)Nc1ccccc1	Efa HMGR inh 9.8 (no result: zVAD death inh)
Cc1nn(-c2ccccc2)c(C)c1/C=C/C(=O)OCC(=O)Nc1ncc(C(F)(F)F)cc1Cl	none (no result: ROMK primary)
CC/C(=N/OC(=O)c1cccc(C)c1)C(=O)c1cccs1	none
COc1ccc(Br)cc1C(=O)Nc1cccc(-c2nnc(-c3ccco3)o2)c1	none (no result: Efa HMGR inh, ROMK primary, 14-3-3 Bad inh, m-calpain inh)
O=C(C1CC1)N1N=C(C2CCCCC2)CC1(O)C(F)(F)F (centres undefined)	none
CCn1c(SCC(=O)N/N=C/C=C/c2ccco2)nnc1-c1ccc(OC)cc1	14-3-3 Bad inh 80[fluorescence artefact?] (no result: ROMK primary)
COc1cc(/C=N/Nc2nc(=O)[nH]nc2C)ccc1O	none (no result: Efa HMGR inh, ROMK primary)
COc1ccc(-c2nnc(SCC(=O)Nc3cc(C)on3)o2)cc1	none
Cc1ccc(NC2c3ncccc3C(=O)N2c2ccccc2C)cc1C (centres undefined)	14-3-3 Bad inh 94
O=C(NC(=S)Nc1ccccc1Cl)c1csnn1	none (no result: ROMK primary)
CCCCNC(=O)c1ccccc1C(=O)NCCCC	m-calpain inh 91 (no result: ROMK primary)
CCCCOc1nc2ccccc2nc1C(C#N)S(=O)(=O)c1ccccc1 (centres undefined)	14-3-3 Bad inh 72
CCC1CCCCN1C(=O)CCn1ccnc1 (centres undefined)	Efa HMGR inh 15
Cc1ccc2c(CC(=O)NCCc3ccc(S(N)(=O)=O)cc3)coc2c1	none (no result: Efa HMGR inh, ROMK primary)
COc1cc(C(c2nnnn2C2CCCC2)N2CCN(C)CC2)cc(OC)c1OC (centres undefined)	14-3-3 Bad inh 80
COc1ccc(NC(=O)c2ccccc2N(Cc2ccccc2)S(C)(=O)=O)cc1OC	Efa HMGR inh 10
COc1ccc(C(=O)N2c3cc4c(cc3C(C)=CC2(C)C)OCO4)cc1	m-calpain inh 52 (no result: ROMK primary)
COC(=O)C1CSC(C(=O)OC)N1C(=O)CN1CC(C)OC(C)C1 (centres undefined)	none (no result: ROMK primary)
O=S(=O)(Nc1ccccc1)c1ccc2c(c1)CCO2	TNF necrop inh 52 (no result: Efa HMGR inh)
Nc1nc(NCc2ccco2)nc(N2CCCC2)c1[N+](=O)[O-]	none (no result: Efa HMGR inh, ROMK primary)
Cc1ccc(OCC(=O)NNC(=O)c2cccnc2)cc1	none (no result: ROMK primary)
O=C(COC(=O)c1ccc2ncsc2c1)Nc1ncc(Cl)cc1Cl	14-3-3 Bad inh 73[fluorescence artefact?]
O=C(N/N=C/c1ccc(O)cc1)c1ccc(COc2cc(Cl)ccc2Cl)o1	Efa HMGR inh 12
Cc1ccc(S(=O)(=O)N2CCN(CC(=O)N/N=C\C(Cl)=C\c3ccccc3)CC2)cc1	none
CCNC(=O)n1nccc1C(C)Oc1cccc(C(F)(F)F)c1 (centres undefined)	none (no result: ROMK primary)
O=C(Cn1nnc(-c2ccc(Cl)cc2)n1)NC1CCN(Cc2ccccc2)CC1	none (no result: ROMK primary)
O=C(c1cccnc1)N1c2ccccc2Sc2ccccc21	Efa HMGR inh 12
FC(F)(F)c1nnc2ccc(NCc3cccnc3)nn12	none
CCN1CCN(CCOc2ccc(Br)cc2C)CC1	14-3-3 Bad inh 89
COc1ccc(C(C)=O)cc1COC(=O)c1c(C)noc1C	none (no result: ROMK primary)
Cc1cccc(N/C(N)=N/c2nc(C(F)(F)F)cc(=O)[nH]2)c1C	none
COc1cc(NC(=O)CSc2ncnc3scc(-c4ccccc4)c23)c(C(=O)O)cc1OC	none
